We go through 40 compounds from PubChem BioAssay (NCI).

The structures appear in SMILES notation. Compounds without any hit were thinned out: in the full panel of roughly 83,000, 20% have a hit.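 Interpretation: 100, growth as untreated; towards 0, rising growth inhibition; 0, no net growth; 0 to -100, cell death. Compounds scoring below 10 were considered active.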 Values without a mark were called inactive.

The subject of the assay is T-47D breast. Briefly: NCI-60 one-dose screen, 48 h (100 = growth as untreated, 0 = no growth, -100 = all killed). As to conditions: 10 µM. How it is done: Growth inhibition of the T-47D human tumor cell line is measured as a screen for anti-cancer activity. Cells are grown in 96 well plates and exposed to the test compound for 48 hours. Compounds are tested at a single concentration, which is 10^-5 M for most compounds. The reported endpoint is percent growth (GI% or GIPRCNT), where numbers from 0 - 100% represent growth inhibition, and numbers from -100% - 0 represent cell death. For example, a value of 40 represents 60% growth inhibition. A value of 0 means no net growth occurred over the course of the experiment. A value of -40 indicates 40% of cells at the beginning of the experiment died by the end of the experiment. A value of -100 means all cells are dead at the end of the experiment.
NCI-60 Human Tumor Cell Lines Screen was performed using the standard one-dose NCI protocol, which is described in more detail at https://dtp.cancer.gov/discovery_development/nci-60/default.htm.
Compounds with GIPRCNT values below 10 were considered active. Activity score was based on GIPRCNT using the following formula: […]
Score is 0 for GIPRCNT values of 100 or above, 50 for GIPRCNT values of 0, and 100 for GIPRCNT values of -100.
For the compound `CC(=O)c1ccc(N=C(C#N)C2=C(O)c3ccccc3C2=O)cc1`, the growth is 93.4%.

With `NC(=O)N/N=C\c1ccco1`, the growth was 107%.

For the compound `COCCCNC(=O)c1nnn2c1nc(N)c1cc(Cl)ccc12`, the growth is 79%.

`CC12CC3CC1C(C(=O)O2)C3C(=O)O` (stereo not given): the growth was 108%.

On to `O=C(c1ccc(Cl)cc1)c1ccccc1Cl`, for which the growth was 74.7%.

For the compound `COc1ccc(Oc2c(I)cc(CC(NC(C)=O)C(=O)O)cc2I)cc1` (stereo not given), the growth was 74%.

With `CC(C)=C(NC(=O)c1ccccc1)C(=O)O`, the growth was 116%.

Take `Nc1ccc(C(=O)c2ccc(N)c(Br)c2)cc1Br`: the growth was 43.5%.

As for `NC(CSC(c1ccccc1)(c1ccccc1)c1ccccc1)C(=O)O` (stereo not given), the growth was 15.5%.

As to `C#Cc1cccc(NC(=O)c2ccc(Cl)cc2Cl)c1`, the growth is 95.2%.

As for `O=C(O)C(Cc1ccccc1)C(=O)O`, the growth is 103%.

Turning to `Cc1ccc(N)cc1[N+](=O)[O-]`, the growth is 107%.

Turning to `CC(=O)NCc1cc(C)c(C)cc1C`, the growth was 89%.

For `C=C1CC/C=C(\C)C(=O)C[C@@H]2[C@@H]1CC2(C)C`, the growth was 94.6%.

In the case of `O/N=C/c1ccc(O)cc1O`, the growth was 94%.

In the case of `Oc1ccccc1-c1nnco1`, the growth was 82%.

Regarding `O=C(N/N=C\c1cc(Br)cc(Br)c1O)N/N=C/c1cc(Br)cc(Br)c1O`, the growth was 62.3%.

As to `Oc1ccccc1O`, the growth is 95.2%.

For `Nc1nc(N)c(N=Nc2ccc(C(=O)O)cc2)c(N)n1`, the growth is 100%.

Turning to `C=CCNc1nnc(C)s1`, the growth was 95.4%.

On to `CCS(=O)(=O)c1cc(=O)[nH]c(=O)[nH]1`, for which the growth is 114%.

In the case of `Nc1ccc(NC(=O)c2cccc(N)c2)cc1`, the growth was 95.9%.

Regarding `CCN1C(=O)/C(=C/C=C/N(C)c2ccccc2)SC1=S`, the growth was 79.8%.

For the compound `O=C(CCl)N1CCN(C/C=C/c2ccccc2)CC1`, the growth was 83.8%.

For the compound `O=C(/C=C\c1ccc(O)cc1)c1ccccc1`, the growth is 84.6%.

With `CCN(CC)CCNc1ccc(CO)c2sc3ccccc3c(=O)c12`, the growth was 48.3%.

As to `c1cc2cccc3c4cccc5cccc(c(c1)c23)c54`, the growth is 90.2%.

Consider `CC1(C(=O)O)NC(C(=O)O)Cc2c1[nH]c1ccccc21` (stereo not given), for which the growth is 95.7%.

As for `CC(C)OC(=O)c1cc(NC(=S)OC(C)C)ccc1Cl`, the growth is 58.3%.

For `O=S(=O)(O)CC(O)CN1CCN(CCO)CC1` (stereo not given), the growth was 108%.

Consider `Cc1cc(=O)[nH]c(NN=C2CCCC2)n1`, for which the growth was 103%.

Take `Cc1c(O)cnc2nn(-c3ccccc3)c(=N)n12`: the growth was 100%.

For the compound `O=C(CCNNC(=O)c1ccncc1)NCc1ccccc1`, the growth was 94.4%.

Regarding `C=CC(O)CCC` (stereo not given), the growth was 113%.

With `COC(=O)c1ccc(NC(=O)CCl)cc1`, the growth was 69.7%.

With `NC(=S)CN1CCOCC1`, the growth was 114%.

On to `Nc1ccccc1C(=O)Nc1ccc(Cl)cc1Cl`, for which the growth was 88%.

`CCOC(=O)C1OC1c1ccccc1` (stereo not given): the growth is 98.8%.

As for `O=C(O)CCCCNC(=O)c1ccccc1`, the growth was 88.2%.

As to `O=C1OC[C@H]2[C@H](c3ccc(O)c(O)c3)c3cc(O)c(O)cc3C[C@H]12`, the growth was 131%.
